Laboratory results from PubChem BioAssay AID1159580 (chemical genetic matrix, 2015).
Screen size: about 5,500 compounds; about 2,000 (36%) were called active. Not shown: some 18% with an inconclusive outcome. Cut-off read from the data, not from the text of the source: active = normalized growth mostly below about 0.91 (no sharp cut-off); inconclusive = no clear call, values can overlap the other calls; inactive = mostly above about 0.92. This is one part of the list.

Assay: chemical genetic growth profiling, strain panel (AID 1159580);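 note: tested at 20 µM; growth read once vehicle control cultures reached saturation at 30 °C; 1 = growth at the plate median or of vehicle wells; lower values mean less growth of the strain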
Conditions: growth OD
[1] = S. cerevisiae deletion strains, locus YDL101C, strain DUN1, stronger effect = lower value
[2] = S. cerevisiae deletion strains, locus YHR030C, strain SLT2, stronger effect = lower value

Measured: normalized growth

CCSc1nnc(N)s1
inactive: S. cerevisiae deletion strains, locus YAL013W, strain DEP1, stronger effect = lower value 1.02 | S. cerevisiae deletion strains, locus YBR229C, strain ROT2, stronger effect = lower value 1.01 | [1] 1.01 | S. cerevisiae deletion strains, locus YDL134C, strain PPH21, stronger effect = lower value 1.01 | S. cerevisiae deletion strains, locus YDR150W, strain NUM1, stronger effect = lower value 1 | S. cerevisiae deletion strains, locus YEL061C, strain CIN8, stronger effect = lower value 0.996 | S. cerevisiae deletion strains, locus YGR078C, strain PAC10, stronger effect = lower value 1.01 | [2] 1.05 | S. cerevisiae deletion strains, locus YHR087W, strain rtc3, stronger effect = lower value 1.01 | S. cerevisiae deletion strains, locus YJL187C, strain SWE1, stronger effect = lower value 1.01 | S. cerevisiae deletion strains, locus YJR043C, strain POL32, stronger effect = lower value 1 | S. cerevisiae deletion strains, locus YJR075W, strain HOC1, stronger effect = lower value 0.994 | S. cerevisiae deletion strains, locus YLR039C, strain RIC1, stronger effect = lower value 1.01 | S. cerevisiae deletion strains, locus YLR058C, strain SHM2 (second series), stronger effect = lower value 1.01 | S. cerevisiae deletion strains, locus YLR085C, strain ARP6, stronger effect = lower value 0.999 | S. cerevisiae deletion strains, locus YLR262C, strain YPT6, stronger effect = lower value 1.05 | S. cerevisiae deletion strains, locus YML094W, strain GIM5, stronger effect = lower value 0.995 | S. cerevisiae deletion strains, locus YMR219W, strain ESC1, stronger effect = lower value 1.01 | S. cerevisiae deletion strains, locus YMR263W, strain SAP30, stronger effect = lower value 1 | S. cerevisiae deletion strains, locus YMR307W, strain GAS1, stronger effect = lower value 0.981 | S. cerevisiae deletion strains, locus YNL128W, strain TEP1, stronger effect = lower value 1.01 | S. cerevisiae deletion strains, locus YNL153C, strain GIM3, stronger effect = lower value 0.997 | S. cerevisiae deletion strains, locus YNL298W, strain CLA4 (second series), stronger effect = lower value 0.995 | S. cerevisiae deletion strains, locus YNL322C, strain KRE1, stronger effect = lower value 1.02 | S. cerevisiae deletion strains, locus YNR030W, strain Alg12, stronger effect = lower value 1.01 | S. cerevisiae deletion strains, locus YPL055C, strain LGE1, stronger effect = lower value 0.997 | S. cerevisiae deletion strains, locus YPL241C, strain CIN2, stronger effect = lower value 1.01 | S. cerevisiae deletion strains, locus YPR135W, strain CTF4, stronger effect = lower value 1.11 | S. cerevisiae strains, strain wild type, stronger effect = lower value 1.01

N#CC(C#N)=C/C=C(/Sc1ccc(F)c(Cl)c1)c1ccc(Cl)cc1
active: [2] 0.741 | S. cerevisiae deletion strains, locus YLR113W, strain HOG1, stronger effect = lower value 0.632
inactive: S. cerevisiae deletion strains, locus YAR019C, strain CDC15, stronger effect = lower value 0.937 | S. cerevisiae deletion strains, locus YBL105C, strain PKC1, stronger effect = lower value 0.948 | S. cerevisiae deletion strains, locus YBR135W, strain CKS1, stronger effect = lower value 0.943 | S. cerevisiae deletion strains, locus YBR136W, strain MEC1, stronger effect = lower value 0.949 | S. cerevisiae deletion strains, locus YBR160W, strain CDC28, stronger effect = lower value 0.958 | S. cerevisiae deletion strains, locus YDL017W, strain CDC7, stronger effect = lower value 0.961 | S. cerevisiae deletion strains, locus YDL028C, strain MPS1, stronger effect = lower value 0.949 | [1] 0.961 | S. cerevisiae deletion strains, locus YDL108W, strain KIN28, stronger effect = lower value 0.947 | S. cerevisiae deletion strains, locus YDL132W, strain cdc53, stronger effect = lower value 0.942 | S. cerevisiae deletion strains, locus YDL214C, strain PRR2, stronger effect = lower value 0.891 | S. cerevisiae deletion strains, locus YDR052C, strain DBF4, stronger effect = lower value 0.956 | S. cerevisiae deletion strains, locus YDR054C, strain cdc34, stronger effect = lower value 0.943 | S. cerevisiae deletion strains, locus YDR226W, strain ADK1, stronger effect = lower value 0.964 | S. cerevisiae deletion strains, locus YDR477W, strain SNF1, stronger effect = lower value 0.839 | S. cerevisiae deletion strains, locus YER123W, strain YCK3, stronger effect = lower value 0.822 | S. cerevisiae deletion strains, locus YER133W, strain GLC7, stronger effect = lower value 0.872 | S. cerevisiae deletion strains, locus YFL009W, strain cdc4, stronger effect = lower value 0.943 | S. cerevisiae deletion strains, locus YFL029C, strain CAK1, stronger effect = lower value 0.951 | S. cerevisiae deletion strains, locus YFR003C, strain YPI1, stronger effect = lower value 0.951 | S. cerevisiae deletion strains, locus YFR019W, strain FAB1, stronger effect = lower value 0.95 | S. cerevisiae deletion strains, locus YFR028C, strain CDC14, stronger effect = lower value 0.949 | S. cerevisiae deletion strains, locus YGR040W, strain KSS1, stronger effect = lower value 0.823 | S. cerevisiae deletion strains, locus YGR052W, strain FMP48, stronger effect = lower value 0.81 | S. cerevisiae deletion strains, locus YGR092W, strain DBF2, stronger effect = lower value 0.759 | S. cerevisiae deletion strains, locus YHR079C, strain IRE1, stronger effect = lower value 0.806 | S. cerevisiae deletion strains, locus YHR082C, strain KSP1, stronger effect = lower value 0.839 | S. cerevisiae deletion strains, locus YHR205W, strain SCH9, stronger effect = lower value 0.608 | S. cerevisiae deletion strains, locus YIL147C, strain SLN1, stronger effect = lower value 0.951 | S. cerevisiae deletion strains, locus YJL095W, strain BCK1, stronger effect = lower value 0.69 | S. cerevisiae deletion strains, locus YJL128C, strain PBS2, stronger effect = lower value 0.896 | S. cerevisiae deletion strains, locus YJL157C, strain FAR1, stronger effect = lower value 0.892 | S. cerevisiae deletion strains, locus YJR016C, strain ILV3, stronger effect = lower value 0.937 | S. cerevisiae deletion strains, locus YJR066W, strain TOR1 (second series), stronger effect = lower value 0.748 | S. cerevisiae deletion strains, locus YJR066W, strain TOR1, stronger effect = lower value 0.781 | S. cerevisiae deletion strains, locus YKL048C, strain ELM1, stronger effect = lower value 0.932 | S. cerevisiae deletion strains, locus YKL067W, strain YNK1, stronger effect = lower value 0.888 | S. cerevisiae deletion strains, locus YKL101W, strain HSL1, stronger effect = lower value 0.834 | S. cerevisiae deletion strains, locus YKL193C, strain SDS22, stronger effect = lower value 0.947 | S. cerevisiae deletion strains, locus YKL203C, strain TOR2, stronger effect = lower value 0.87 | S. cerevisiae deletion strains, locus YLR133W, strain CKI1, stronger effect = lower value 0.906 | S. cerevisiae deletion strains, locus YLR403W, strain SFP1, stronger effect = lower value 0.753 | S. cerevisiae deletion strains, locus YML070W, strain DAK1, stronger effect = lower value 0.855 | S. cerevisiae deletion strains, locus YMR001C, strain CDC5, stronger effect = lower value 0.944 | S. cerevisiae deletion strains, locus YMR205C, strain PFK2 (second series), stronger effect = lower value 0.89 | S. cerevisiae deletion strains, locus YMR277W, strain FCP1, stronger effect = lower value 0.941 | S. cerevisiae deletion strains, locus YNL006W, strain LST8, stronger effect = lower value 0.976 | S. cerevisiae deletion strains, locus YNL020C, strain ARK1, stronger effect = lower value 0.884 | S. cerevisiae deletion strains, locus YNL161W, strain CBK1, stronger effect = lower value 0.96 | S. cerevisiae deletion strains, locus YNL183C, strain NPR1, stronger effect = lower value 0.749 | S. cerevisiae deletion strains, locus YNL207W, strain RIO2, stronger effect = lower value 0.938 | S. cerevisiae deletion strains, locus YNL222W, strain SSU72, stronger effect = lower value 0.955 | S. cerevisiae deletion strains, locus YNL307C, strain MCK1 (second series), stronger effect = lower value 0.711 | S. cerevisiae deletion strains, locus YOL078W, strain AVO1, stronger effect = lower value 0.94 | S. cerevisiae deletion strains, locus YOL136C, strain PFK27, stronger effect = lower value 0.879 | S. cerevisiae deletion strains, locus YOR061W, strain CKA2, stronger effect = lower value 0.827 | S. cerevisiae deletion strains, locus YOR119C, strain RIO1, stronger effect = lower value 0.876 | S. cerevisiae deletion strains, locus YOR231W, strain MKK1, stronger effect = lower value 0.781 | S. cerevisiae deletion strains, locus YOR329C, strain SCD5, stronger effect = lower value 0.956 | S. cerevisiae deletion strains, locus YPL031C, strain PHO85, stronger effect = lower value 0.758 | S. cerevisiae deletion strains, locus YPL153C, strain RAD53, stronger effect = lower value 0.856 | S. cerevisiae deletion strains, locus YPL204W, strain HRR25, stronger effect = lower value 0.856 | S. cerevisiae deletion strains, locus YPL209C, strain IPL1, stronger effect = lower value 0.954 | S. cerevisiae deletion strains, locus YPL256C, strain CLN2, stronger effect = lower value 0.877 | S. cerevisiae deletion strains, locus YPR025C, strain CCL1, stronger effect = lower value 0.956 | S. cerevisiae deletion strains, locus YPR106W, strain ISR1, stronger effect = lower value 0.957 | S. cerevisiae deletion strains, locus YPR111W, strain DBF20, stronger effect = lower value 0.944 | S. cerevisiae deletion strains, strain NNK1, stronger effect = lower value 0.946 | S. cerevisiae deletion strains, strain TSCII, stronger effect = lower value 0.945
